Drawing on PubChem BioAssay, this text covers composite z-score and z-score for 36 compounds.

Molecules are shown by their SMILES. Calls of active or inactive are those of the source.

Torsin-1A-interacting protein 2 (Homo sapiens), sequence (Q8NFQ8 whole entry, looked up): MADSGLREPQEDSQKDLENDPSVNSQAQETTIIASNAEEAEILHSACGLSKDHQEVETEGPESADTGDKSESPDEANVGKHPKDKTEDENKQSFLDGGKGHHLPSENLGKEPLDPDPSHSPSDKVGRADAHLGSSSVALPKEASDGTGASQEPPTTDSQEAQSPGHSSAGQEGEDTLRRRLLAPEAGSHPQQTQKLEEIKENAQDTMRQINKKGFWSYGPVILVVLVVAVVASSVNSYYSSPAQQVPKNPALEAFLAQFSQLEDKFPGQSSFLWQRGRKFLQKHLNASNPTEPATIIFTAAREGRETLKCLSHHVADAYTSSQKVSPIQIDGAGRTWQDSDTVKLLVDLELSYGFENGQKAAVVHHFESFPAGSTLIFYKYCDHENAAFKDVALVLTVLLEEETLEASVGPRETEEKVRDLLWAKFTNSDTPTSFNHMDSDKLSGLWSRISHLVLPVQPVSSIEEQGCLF

The first experiment concerns the target Torsin-1A-interacting protein 2 (Homo sapiens) (UniProt Q8NFQ8). Kind of experiment: small molecules binding lysate-expressed LULL1 – cell lysate, human LULL1 lysate, 635/667 nm fluorescence, primary screen (AID 1092).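 Further: probe is lysate of COS7 cells overexpressing human LULL1; score merges per-feature 667 nm fluorescence with signal-to-noise.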 The following applies: small-molecule microarray, hLULL1 lysate binding, 635 nm fluorescence; higher = more signal.
`CC(C)=CCCC(C)=CCON=C1C[C@@H](O)[C@@H](O)[C@@H]2[C@@H]3C(=O)N(Cc4ccccc4)C(=O)[C@@H]3CC[C@H]12` registered a composite z-score of 1.94.
The compound `CC(C)C[C@H](NC(=O)CCC1CC(OC(=O)NCc2cccc3ccccc23)CC2(CCCC(COC(=O)NCc3ccccc3)O2)O1)C(=O)NCC(c1ccccc1)c1ccccc1` (stereo partly drawn) gave a composite z-score of 1.97.
The compound `CC(C)CON=C1C[C@@H](O)[C@@H](O)[C@@H]2[C@@H]3C(=O)N(C4CCCCC4)C(=O)[C@@H]3CC[C@@H]12` had a composite z-score of 1.64.
The same measure, in the same setting: the same measure for `C[C@@H](c1ccccc1)N1C(=O)[C@H]2[C@H]3[C@H](O)[C@H](O)CC(=NO[C@@H]4O[C@H](CO)[C@@H](O)[C@H](O)[C@H]4O)[C@H]3CC[C@H]2C1=O`: 0.288.
The same measure, in the same setting: the same measure for `COC(=O)[C@@H]1CC[C@H](C)[C@@H](c2ccc(C)cc2)N1C(=O)c1ccc(C=NOC[C@@H](C)[C@H](OCc2ccccc2)C(C)C)cc1`: 1.3.
`C[C@@H](c1ccccc1)N1C(=O)[C@H]2[C@H]3[C@H](O)[C@H](O)CC(=NOCc4ccccc4)[C@H]3CC[C@H]2C1=O` gave a composite z-score of 2.38.
Turning to `COC(=O)CC=C[C@@H](C)[C@@H](C=NOCC[C@@H]1C=C[C@H](OC(C)=O)[C@@H](COC(C)=O)O1)OC`, the composite z-score amounted to 0.431.

Test system in the next experiment: not listed separately
Put plainly: optical density change of DRC41 E. coli – strain DRC41, OD650, 24 h, E. coli filamentation project, primary screen (AID 1093).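 Further: MC1000 strain lacking acrAB efflux and sulA so SOS filamentation is blocked; test concentration not given here.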 To be noted: E. coli DRC41 growth, higher = more signal, called active from +8 up or from −8 down.
As for `C#CCCCON=C1[C@H]2CCn3c(=O)n(C)c(=O)n3[C@H]2[C@H](O)[C@@H]2O[C@H]12`, the z-score is -0.305 (inactive).
For `CCCCC#C[C@@H]1C=C[C@H](OC(C)=O)[C@@H](COC(C)=O)O1`, the z-score is 0.325 (inactive).
With `CO[C@@H]1COC(=O)[C@@H](C)COC(=O)[C@@H](C)NC(=O)CC=C[C@@H]1C`, the z-score is -0.801 (inactive).
In the case of `Cc1ccc(S(=O)(=O)OC[C@H]2CN3[C@H](c4ccc(Br)cc4)[C@@H](C)CC[C@H]3C(=O)O2)cc1`, the z-score is 2.18 (inactive).
On to `COc1ccc(COC(=O)NN=C2C[C@@H](O)[C@@H](O)[C@@H]3[C@@H]4C(=O)N(c5cccc(Oc6ccccc6)c5)C(=O)[C@@H]4CC[C@@H]23)cc1`, for which the z-score is 0.301 (inactive).
The same measure, in the same setting: the same measure for `O=C1C2=CC[C@H]3C(=O)N(c4cccc(Oc5ccccc5)c4)C(=O)[C@H]3[C@H]2[C@H](O)[C@@H]2O[C@H]12`: -0.425 (inactive).
On to `CC(CCN1CCCCc2nc(C)c(C)cc21)=NO[C@H](C)c1cn([C@H](CO)Cc2ccccc2)nn1`, for which the z-score was -0.425 (inactive).
Consider `CO[C@@H]1COC(=O)[C@H](CCSC)NC(=O)CC=C[C@@H](C)COC(=O)CCC[C@H]1C`, for which the z-score was -0.0886 (inactive).
In the case of `CC(CCN1CCCc2nc(C)c(C)cc21)=NO[C@@H](C)c1cc(-c2c(C)cc(C)cc2C)no1`, the z-score was 1.74 (inactive).
Regarding `CO[C@@H]1COC(=O)[C@@H](C)NC(=O)CC=C[C@@H](C)[C@H](NS(=O)(=O)c2ccc(C)cc2)COC(=O)[C@H](C)NC(=O)CC=C[C@H]1C`, the z-score was 1.72 (inactive).
The same measure, in the same setting: the same measure for `CCN1C(=O)[C@H]2[C@H]3[C@H](O)[C@H](O)CC(=NOC[C@H]4O[C@H](c5ccccc5)C=C[C@@H]4Oc4ccc(OC)cc4)[C@@H]3CC[C@H]2C1=O`: 0.964 (inactive).
Still for that read-out and setting: the same measure for `CCOC(=O)[C@H](CC(C)C)NC(=O)CCC1CC(OC(=O)NCc2cccc3ccccc23)CC2(CCCC(COC(=O)NCC3CCCCC3)O2)O1` (stereo partly drawn): -0.683 (inactive); for `CC(C)CCN1CCc2nc(COc3ccccc3)c3c(c2C1)CO[C@@H](C)C3`: 1.17 (inactive); for `COC(=O)CC=C[C@@H](C)[C@@H](C=NO[C@H](C)c1cn([C@H](CO)Cc2ccccc2)nn1)OC`: 0.0673 (inactive).
Turning to `CON=C(C)CCC(=O)OC[C@H]1O[C@H](c2ccccc2)C=C[C@@H]1Oc1ccc(OC)cc1`, the z-score was 0.403 (inactive).
Turning to `CCOC(=O)NN=C1C[C@@H](O)[C@@H](O)[C@@H]2[C@@H]3C(=O)N(c4cccc(Oc5ccccc5)c4)C(=O)[C@@H]3CC[C@@H]12`, the z-score is 0.205 (inactive).
For the compound `CCN1C(=O)[C@H]2[C@H]3[C@H](O)[C@H](O)CC(=NO[C@@H](C)c4cn([C@H](CO)Cc5ccccc5)nn4)[C@@H]3CC[C@H]2C1=O`, the z-score is 0.194 (inactive).
In the case of `COC(=O)CC=C[C@@H](C)[C@@H]1C=C[C@H](O)[C@@H](CO)O1`, the z-score was 0.426 (inactive).
The same measure, in the same setting: the same measure for `C[C@@H](ON=C1[C@H]2CCn3c(=O)n(-c4ccccc4)c(=O)n3[C@H]2[C@H](O)[C@@H]2O[C@H]12)c1cn([C@@H]2COC[C@H]2O)nn1`: 0.389 (inactive).
Same read-out and setting: the same measure for `CC(CCC(=O)OC[C@H]1O[C@H](C#Cc2ccccc2)C=C[C@@H]1Oc1ccc(C)cc1)=NO[C@H](C)c1cn([C@H](CO)Cc2ccccc2)nn1`: 0.171 (inactive).
Same read-out and setting: the same measure for `C#CCCCON=C1C[C@@H](O)[C@@H](O)[C@@H]2[C@@H]3C(=O)N(C(C)(C)C)C(=O)[C@@H]3CC[C@H]12`: 0.216 (inactive); for `COc1ccc(COC(=O)NN=C2C[C@@H](O)[C@@H](O)[C@@H]3[C@@H]4C(=O)N(C5CCCCC5)C(=O)[C@@H]4CC[C@H]23)cc1`: -0.277 (inactive); for `COC(=O)CC=C[C@H](C)[C@@H](OCc1cccc(Br)c1)[C@@H](C)[C@H](OC)C1CCCCC1`: 0.276 (inactive).
For `Cc1ccc(S(=O)(=O)N[C@@H]2COC(=O)[C@@H](C)COC(=O)CC=C[C@H]2C)cc1`, the z-score is -0.266 (inactive).
Still for that read-out and setting: the same measure for `O=C1[C@H]2[C@H]3[C@H](O)[C@H](O)CC(=NO[C@@H]4O[C@H](CO)[C@@H](O)[C@H](O)[C@H]4O)[C@H]3CC[C@H]2C(=O)N1c1cccc(Oc2ccccc2)c1`: 0.563 (inactive).
On the same count and under the same terms, the same measure for `CCC1=NOC(CCC2CC(OC(=O)NCc3cccc4c3OCO4)CC3(CCCC(COC(=O)NCCc4ccccc4OC)O3)O2)C1` (stereo not drawn): 1.11 (inactive).
For the compound `CCOC(=O)[C@H](CC(C)C)NC(=O)CCC1CC(OC(=O)NCc2cccc3ccccc23)CC2(CCCC(COC(=O)NCCOc3ccccc3)O2)O1` (stereo partly drawn), the z-score was 0.0653 (inactive).
The same measure, in the same setting: the same measure for `O=c1n(Cc2cc3c(cc2Cl)OCO3)c(=O)n2n1CC[C@@H]1C(=NOCc3ccccc3)[C@H]3O[C@H]3[C@@H](O)[C@@H]12`: -0.363 (inactive); for `COC(=O)[C@@H]1CC[C@H](C)[C@@H](c2ccc(C)cc2)N1C(=O)c1ccc(C=NO[C@@H](C)c2cn([C@H](CO)Cc3ccccc3)nn2)cc1`: 1.35 (inactive).
With `CC(C)=CCCC(C)=CCON=C1C[C@@H](O)[C@@H](O)[C@@H]2[C@@H]3C(=O)N(Cc4ccccc4)C(=O)[C@@H]3CC[C@H]12`, the z-score is -0.128 (inactive).
As for `CC(C)C[C@H](NC(=O)CCC1CC(OC(=O)NCc2cccc3ccccc23)CC2(CCCC(COC(=O)NCc3ccccc3)O2)O1)C(=O)NCC(c1ccccc1)c1ccccc1` (stereo partly drawn), the z-score is 0.94 (inactive).
As to `CC(C)CON=C1C[C@@H](O)[C@@H](O)[C@@H]2[C@@H]3C(=O)N(C4CCCCC4)C(=O)[C@@H]3CC[C@@H]12`, the z-score was -0.233 (inactive).
As for `C[C@@H](c1ccccc1)N1C(=O)[C@H]2[C@H]3[C@H](O)[C@H](O)CC(=NO[C@@H]4O[C@H](CO)[C@@H](O)[C@H](O)[C@H]4O)[C@H]3CC[C@H]2C1=O`, the z-score was 0.466 (inactive).
For `COC(=O)[C@@H]1CC[C@H](C)[C@@H](c2ccc(C)cc2)N1C(=O)c1ccc(C=NOC[C@@H](C)[C@H](OCc2ccccc2)C(C)C)cc1`, the z-score was 0.862 (inactive).
Turning to `C[C@@H](c1ccccc1)N1C(=O)[C@H]2[C@H]3[C@H](O)[C@H](O)CC(=NOCc4ccccc4)[C@H]3CC[C@H]2C1=O`, the z-score is -0.0659 (inactive).
Same read-out and setting: the same measure for `COC(=O)CC=C[C@@H](C)[C@@H](C=NOCC[C@@H]1C=C[C@H](OC(C)=O)[C@@H](COC(C)=O)O1)OC`: -0.152 (inactive).
